According to PubChem BioAssay AID1851 (National Center for Advancing Translational Sciences (NCATS), 2009):
Out of some 16,000 compounds screened, about 2,600 (16%) were called active. Inconclusive results (about 20%) are left out. Only a sample is shown. Unmarked numbers belong to inactive results. Calls follow the shape of the dose curve; as a rule, active = well fitted curve in the direction sought with a large enough effect; inconclusive = small, poorly fitted or top-dose-only effect, or effect the other way; inactive = no such curve, though single readings can be large or run the other way.

Target: Cytochrome P450 2D6 (Homo sapiens) (UniProt P10635)
Assay: Cytochrome panel assay with activity outcomes
Conditions: recombinant CYP, pro-luciferin dealkylation, luminescence, p450-cyp2d6; series mostly up to 57.1 µM; activity, negative = inhibition: at the top concentration
% is scaled to controls: 0 for no effect and ±100 for the full control effect.

Cytochrome P450 2D6 (Homo sapiens), sequence (P10635 whole entry, looked up): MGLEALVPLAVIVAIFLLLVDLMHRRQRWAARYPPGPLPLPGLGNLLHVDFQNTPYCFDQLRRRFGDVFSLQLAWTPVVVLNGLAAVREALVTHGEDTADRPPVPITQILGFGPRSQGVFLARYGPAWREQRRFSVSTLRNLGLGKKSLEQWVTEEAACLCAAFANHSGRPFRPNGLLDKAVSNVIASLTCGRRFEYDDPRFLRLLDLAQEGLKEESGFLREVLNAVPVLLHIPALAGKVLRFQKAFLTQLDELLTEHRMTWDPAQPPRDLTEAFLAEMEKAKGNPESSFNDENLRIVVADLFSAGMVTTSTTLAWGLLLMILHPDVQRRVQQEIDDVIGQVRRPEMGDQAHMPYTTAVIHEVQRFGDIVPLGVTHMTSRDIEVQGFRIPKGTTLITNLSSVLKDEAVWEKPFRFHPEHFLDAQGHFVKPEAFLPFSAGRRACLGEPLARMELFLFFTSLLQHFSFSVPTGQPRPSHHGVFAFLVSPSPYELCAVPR

| Structure (SMILES) | activity, negative = inhibition | AC50 |
| --- | --- | --- |
| Cc1ccc(NC(=O)C2CC(=O)n3c(nc4ccccc43)N2)cc1 (stereo not drawn) | 22.5% |  |
| CN(C)c1cc(=O)n2c(n1)SCCC2 | -8.3% |  |
| COc1ccc(CNC(=O)c2csc(Cc3ccc(Cl)cc3)n2)cc1 |  | 14.1 µM (active) |
| CC(=O)N1CCC2(CC1)CCN(C(=O)Nc1cccc(F)c1)CC2 |  | 3.16 µM (active) |
| COc1ccc(C(=O)NNC(=S)NC(=O)c2ccco2)cc1 | 23.2% |  |
| CC[C@H]1C2=C3C(CC[C@H]4C(OCc5ccc(F)cc5C(F)(F)F)OC[C@](C)([C@@H]34)N(C(=O)OC(C)(C)C)C2)C(COC)C1COC (stereo partly drawn) | 2.49% |  |
| COc1cccc(C2C3=C(CC(C)(C)CC3=O)OC(N)=C2[N+](=O)[O-])c1 (stereo not drawn) | 5.32% |  |
| CC[C@H](Cc1c(I)cc(I)c(N)c1I)C(=O)O | -4.01% [at 25.6 µM] |  |
| COC(=O)c1ccc(NC(C)=O)o1 | -1.04% |  |
| COc1ccccc1Nc1nc(-c2sc(NC(=O)c3ccc([N+](=O)[O-])cc3)nc2C)cs1 | 12.1% |  |
| O=C(c1csnn1)N1CCC[C@@]2(CCN(Cc3nccs3)C2)C1 |  | 5.01 µM (active) |
| CC(=O)OC[C@H]1O[C@@H](O/N=C\[C@@H](C)[C@H](OCc2ccccc2)C(C)C)[C@H](OC(C)=O)[C@@H](OC(C)=O)[C@H]1OC(C)=O |  | 3.98 µM (active) |
| COc1ccc(OC)c2[nH]c(=O)c(CCNC(=O)C3CCCCC3)cc12 | 12.1% |  |
| CCc1cc2c(nc1CC)CCN(CC/C(C)=N/OC[C@@H](C)[C@H](OCc1ccccc1)C(C)C)C2 | -10.6% [at 11.4 µM] |  |
| O=[N+]([O-])c1cccc(/C=N\Nc2ccc3ccccc3n2)c1O |  | 3.16 µM (active) |
| CC(=O)Nc1ccc2c(c1)OCCO2 | 10.2% |  |
| O=C(Nc1ccc(F)cc1F)c1cccn1-c1ncc(C(F)(F)F)cc1Cl | 17.2% |  |
| COc1ccccc1CNc1nc(-c2cccc(C#N)c2)nc2ccccc12 |  | 10 µM (active) |
| CCCCNC(=O)C(=O)NC(C)CCc1ccccc1 (stereo not drawn) | 26.5% |  |
| S=C(Nc1ccccc1)N1CCCCC1 | 4.42% |  |
| O=C(O)c1ccccc1-c1ccccc1C(=O)Nc1ccc2c(c1)Cc1ccccc1-2 | 8.94% [at 11.4 µM] |  |
| CCOC(=O)N1CCN(Cc2nc3c(c(=O)[nH]c(=O)n3C)n2Cc2ccccc2C)CC1 |  | 12.6 µM (active) |
| CCOC(=O)CCN1C(=O)[C@H]2[C@H]3[C@H](O)[C@H](O)C/C(=N/O[C@@H]4O[C@@H](COC(C)=O)[C@@H](OC(C)=O)[C@@H](OC(C)=O)[C@H]4OC(C)=O)[C@@H]3CC[C@@H]2C1=O |  | 3.16 µM (active) |
| Cc1ccc(S(=O)(=O)N2CCC(C(=O)O)(c3ccccc3)CC2)cc1 | 7.29% [at 11.4 µM] |  |
| COC(=O)C(Cc1ccc(OC(=O)c2ccc(C(F)(F)F)cc2)cc1)N1Cc2ccccc2C1=O (stereo not drawn) | -11.1% |  |
| Cc1nc(NS(=O)(=O)c2ccc(Br)cc2)c2c3c(sc2n1)CCC3 | -1.48% |  |
| CCn1c(SCc2cccc(C)c2)nnc1-c1ccc(C)cc1 | -14.5% |  |

| Structure (SMILES) | activity, negative = inhibition | AC50 |
| --- | --- | --- |
| N#[N+]c1ccc(Nc2ccccc2)cc1 | 7.95% [at 11.4 µM] |  |
| Cc1ccc(C(=O)CSc2nc(C)cc(=O)[nH]2)cc1 | -1.53% |  |
| CC(C)NC(=O)c1ccc2c(=O)n(Cc3ccco3)c(=S)[nH]c2c1 | -2.05% |  |
| FC(F)(F)c1cnc(/C=C/Nc2ccccc2Cl)c(Cl)c1 | 7.61% |  |
| CCOc1ccc2nc(C)cc(Nc3ccc4c(c3)OCCO4)c2c1 |  | 1.58 µM (active) |
| CCOC(=O)Nc1ccc(C(=O)NCC2CCCO2)cc1 (stereo not drawn) | -3.41% |  |
| O=C(c1cc(C(F)(F)F)cc(C(F)(F)F)c1)N1CCC2(CC1)CCN(c1ccccn1)CC2 | 0.968% |  |
| O=C1CC(c2ccc3c(c2)OCO3)Sc2nc3ccccc3n21 (stereo not drawn) |  | 8.91 µM (active) |
| OCCN(C=NC1=NN(c2cccc(C(F)(F)F)c2)CC1)CCO | -7.95% |  |
| c1ncc(-c2ccc3c(c2)OCO3)c(NCCc2cnc[nH]2)n1 |  | 2.51 µM (active) |
| CC(C)NC(=O)N1CCC2(CC1)CCN(C(=O)c1cccc(F)c1)CC2 | 4.28% |  |
| CCn1c(=O)c2c(O)cc(=O)oc2c2ccccc21 | 9.72% |  |
| C[N+]1(CCC[N+]2(C)C[C@H]3[C@H](C2)[C@H]2C=C[C@@H]3CC2)CCOCC1 (stereo partly drawn) | -2.37% [at 11.4 µM] |  |
| COc1ccc(-n2c(=O)c(-c3cc(F)cc(F)c3)nc3cncnc32)cc1 | 4.13% |  |
| CS(=O)(=O)N1CC(C(=O)NC2CC2)Oc2ccc(Cl)cc21 (stereo not drawn) | -34.3% |  |
| O=C(N/N=C/c1ccc([N+](=O)[O-])s1)c1ccccc1Br | -20.2% |  |
| N#Cc1cccc(-c2nc(NCc3cccnc3)c3ccccc3n2)c1 | -8.94% |  |
| Cc1ccc(NC(=O)C2CCN(S(=O)(=O)c3c(C)n[nH]c3C)CC2)nc1 | -1.65% |  |
| Cn1cc(-c2nc3cnc(Oc4ccccc4)nc3n(C)c2=O)c2ccccc21 | 6.63% |  |
| COCCn1c(=O)c(-c2cc(F)cc(F)c2)nc2cnc(N(C)C)nc21 | 11.4% |  |
| O=C(c1ccc(-c2nnc(Nc3ccccc3)c3ccccc23)cc1)N1C[C@H]2C[C@H](C1)c1cccc(=O)n1C2 | -7.8% |  |
| CN(C)c1ccc(-c2ccc3ncnc(NC4CC4)c3c2)cc1 | -18.2% |  |
| Cc1c(NC(=O)CN2C(=O)C3C4C=CC(C4)C3C2=O)c(=O)n(-c2ccccc2)n1C (stereo not drawn) | -7.26% |  |
| CN(C)CCN1C(=O)C(O)=C(C(=O)c2cc3ccccc3o2)C1c1ccccn1 (stereo not drawn) | 7.71% |  |
| CC(C)(C)c1ccc(COC(=O)CNC(=O)CNC(=O)Cc2ccccc2)cc1 | -17.8% |  |
| CN(C)c1ncc2nc(-c3ccc(Cl)cc3)c(=O)n(C)c2n1 | -2.59% |  |
